Experimental data from PubChem BioAssay (NCI).
This is part of a sample that, as a whole, favours compounds with a hit. Of some 83,000 tested, about 20% had one in any assay.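 Single-dose data. Exposure time 48 hours. Values below 10 considered active.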 Unmarked numbers belong to inactive results. Activity calls are given as the source filed them.

Tests used:
Test in all cases: NCI-60 one-dose screen, 48 h (100 = growth as untreated, 0 = no growth, -100 = all killed)
[1] = system: HCT-15 colon; conditions: 10 µM unless noted
[2] = system: HT29 colon; conditions: 10 µM unless noted
[3] = system: SNB-75 CNS; conditions: 10 µM unless noted
[4] = system: SNB-19 CNS; conditions: 10 µM unless noted
[5] = system: U251 CNS; conditions: 10 µM unless noted
[6] = system: PC-3 prostate; conditions: 10 µM unless noted
[7] = system: SK-MEL-5 melanoma; conditions: 10 µM unless noted
[8] = system: LOX IMVI melanoma; conditions: 10 µM
[9] = system: SK-MEL-28 melanoma; conditions: 10 µM unless noted
[10] = system: SK-MEL-2 melanoma; conditions: 10 µM unless noted
[11] = system: EKVX NSCLC; conditions: 10 µM unless noted
[12] = system: SN12C renal; conditions: 10 µM unless noted
[13] = system: UO-31 renal; conditions: 10 µM unless noted
[14] = system: TK-10 renal; conditions: 10 µM unless noted
[15] = system: ACHN renal; conditions: 10 µM unless noted
[16] = system: CAKI-1 renal; conditions: 10 µM unless noted
[17] = system: A498 renal; conditions: 10 µM unless noted
[18] = system: CCRF-CEM leukemia; conditions: 10 µM unless noted
[19] = system: MOLT-4 leukemia; conditions: 10 µM unless noted
[20] = system: UACC-62 melanoma; conditions: 10 µM unless noted

| Compound | growth [1] | growth [2] | growth [3] | growth [4] | growth [5] | growth [6] | growth [7] | growth [8] | growth [9] | growth [10] | growth [11] [%] | growth [12] | growth [13] | growth [14] | growth [15] | growth [16] | growth [17] | growth [18] | growth [19] [%] | growth [20] |
| --- | --- | --- | --- | --- | --- | --- | --- | --- | --- | --- | --- | --- | --- | --- | --- | --- | --- | --- | --- | --- |
| C=CCS(C)(=O)=O | 102% | 97.1% | 94.1% | 101% | 90.4% | 101% | 104% | 103% | 106% | 100% | 91.3 | 98.1% | 90.3% | 96.6% | 102% | 92.5% | 105% | 110% | 109 | – |
| CCNc1ncnc2[nH]ncc12 | 102% | 108% | 88.9% | 104% | 101% | 94.6% | 101% | 98% | 111% | 101% | 88.6 | 96.9% | 99.7% | 102% | 98.2% | 93% | 96.9% | 30.1% | 134 | – |
| C=C(C)COc1ccc(C(C)(C)C)cc1 | 108% | 99.2% | 94% | 103% | 88.5% | 96.9% | 104% | 101% | 108% | 101% | 98.9 | 103% | 95.3% | 97.1% | 105% | 96.2% | 105% | 103% | 111 | – |
| CC(=O)N(CCCCCCN(C(C)=O)C(C)=O)C(C)=O | 107% [100 µM] | 114% [100 µM] | 87.9% [100 µM] | 99.2% [100 µM] | 107% [100 µM] | 104% [100 µM] | 104% [100 µM] | – | 105% [100 µM] | 117% [100 µM] | – | 103% [100 µM] | 98.1% [100 µM] | 116% [100 µM] | 104% [100 µM] | 98.7% [100 µM] | 108% [100 µM] | 103% [100 µM] | – | 97% [100 µM] |
| O=C(NCc1ccccc1)c1cccc([N+](=O)[O-])c1 | 104% | 97.8% | 101% | 95.1% | 89.1% | 88.9% | 103% | 105% | 114% | 104% | 102 | 104% | 70.1% | 99.6% | 102% | 102% | 82.3% | 90.9% | 102 | – |
| CN(CCCN(C)CCC1CCCCC1)CCC1CCCCC1 | 8.41% (active) | 3.68% (active) | -0.933% (active) | 77.3% | 11.1% | 43.2% | -100% (active) | -4.45% (active) | -84.9% (active) | 74.8% | 61.4 | 53.1% | 49.8% | 76.1% | 35.4% | 46.9% | 84.7% | 20.9% | – | – |
| NNC(=O)c1ccccc1N | 110% | 106% | 87.9% | 114% | 106% | 101% | 107% | 105% | 117% | 168% | 110 | 108% | 99.2% | 129% | 111% | 104% | 140% | -39.5% (active) | 112 | – |
| CC(C)C1CCC(C)C(O)C1 (stereo not given) | 107% | 105% | 91.1% | 99.6% | 89% | 89% | 105% | 99.6% | 110% | 94.2% | 102 | 96.3% | 89.3% | 99.2% | 104% | 98% | 92% | 96.1% | – | – |
| COc1cccc(C(=O)O)c1OC | 101% | 96.8% | 90.8% | 106% | 98.2% | 96.3% | 104% | 99% | 102% | 99.3% | 91.9 | 96.6% | 86.5% | 96.2% | 93% | 97.4% | 97.4% | 107% | 110 | – |
| CCCCOC(=O)c1ccccc1O | 104% | 111% | 85.9% | 102% | 100% | 101% | 104% | 100% | 113% | 161% | 106 | 107% | 99.2% | 115% | 104% | 107% | 129% | -71.6% (active) | 117 | – |
| CC1(C)OC(=O)CC1=O | 110% | 93.5% | 93.5% | 105% | 83.2% | 81.5% | 98.7% | 96.9% | 109% | 90.9% | 96.8 | 105% | 92.9% | 87% | 101% | 90.4% | 88.9% | 89.3% | 85.1 | – |
| C/C(=N\Nc1ccc([N+](=O)[O-])cc1[N+](=O)[O-])c1ccc(Br)cc1 | 97.5% | 92.2% | 104% | 97.8% | 92.2% | 91.2% | 100% | 95.8% | 107% | 97.4% | 96.4 | 96.2% | 85% | 105% | 105% | 98.1% | 102% | 96.5% | 104 | – |
| OCCc1ccc(Cl)cc1 | 102% | 99.9% | 86.5% | 96.5% | 92.3% | 95.5% | 103% | 100% | 108% | 99.3% | 97.9 | 94.9% | 90.5% | 94.7% | 105% | 92.7% | – | 96.9% | 109 | – |
| NC(CO)(CO)c1ccccc1 | 97.2% | 100% | 88.7% | 107% | 97.3% | 100% | 97.9% | – | 106% | 107% | 113 | 108% | – | 96.9% | 112% | 96.1% | 101% | 90% | 108 | 101% |
| NS(=O)(=O)c1cc(=O)[nH]c(=O)[nH]1 | 111% | 108% | 93.1% | 106% | 98% | 120% | 107% | 93.4% | 110% | – | 112 | 108% | 100% | 113% | 104% | 111% | 190% | 103% | 148 | – |
| NNc1ncccn1 | 106% | 91.8% | 80.2% | 111% | 102% | 106% | 115% | 96.9% | 106% | 90.2% | – | 103% | 83.5% | 92.2% | 105% | 102% | 91.7% | 109% | 110 | – |
| Cc1ccc2nc(N)nnc2c1 | 102% | 112% | 90.5% | 102% | 111% | 96% | – | 100% | 110% | 107% | 113 | 98.4% | 87.5% | 108% | 108% | 83.7% | 95.2% | 102% | 100 | 105% |
